Data taken from PubChem BioAssay (NCI).
Values joined by “and” are separate entries in the source; they are usually repeats but may differ in a detail not shown here. Equal values may be shown once. About 83,000 compounds went through this panel and 20% of them were active in at least one assay; those are over-represented in the sample as a whole.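 Cells were grown in 96-well plates and exposed to the test compound at a single concentration for 48 hours; results are reported as percent growth, with values below 10 considered active.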 Unmarked numbers belong to inactive results. Active and inactive are the calls of the source.

Test system: MDA-MB-468 breast
Experiment: NCI-60 one-dose screen, 48 h (100 = growth as untreated, 0 = no growth, -100 = all killed)
Conditions: 10 µM unless noted

Row | Compound | growth
1 | CCOC(=O)c1sc(-c2ccc(OS(=O)(=O)c3ccc(C(C)(C)C)cc3)c(C=O)c2)nc1C | 1.65% (active)
2 | C=C1C(=O)O[C@H]2[C@H]1CC/C(COC(=O)CCCCC(=O)OC/C1=C/CC[C@@]3(C)O[C@H]3[C@H]3OC(=O)C(=C)[C@@H]3CC1)=C\CC[C@@]1(C)O[C@@H]21 | 45.5%
3 | CNC(=O)c1cc(-c2ccc(NC(=S)Nc3cccc(C(F)(F)F)c3)cc2)nc2cccnc12 | 47.9%
4 | Cn1ccnc1C(=O)/C=C/c1ccc(CC(=O)Nc2cc(F)c(F)c(F)c2)cc1 | -23.4% (active)
5 | Cc1cc(OCCO)cc(C)c1Cl | 124%
6 | CC(C)(C)OC(=O)NCc1cccc(N=C=S)c1 | 39.4%
7 | CCN(CC)CCCC(CNc1ccnc2cc(Cl)ccc12)c1ccc(Cl)cc1 (centres undefined) | -78.1% (active) and -70.5% (active)
8 | O=S(=O)(Nc1cc(Cl)c(F)c(Cl)c1)c1ccc(-c2cnc(C3CC3)o2)cc1 | 13.5%
9 | CCOc1ccc(Nc2nc(-c3c(C)nc4ncccn34)cs2)cc1 | 30.2%
10 | CCc1nc2c(=O)[nH]cnc2o1 | 90.8%
11 | COc1ccc(C(=O)c2cc3c(N)c(C(=O)Nc4cccc(Br)c4C)sc3nc2C)cc1 | -1.96% (active)
12 | CCCCCC(=O)N(CCCC)CCCC | 97.8%
13 | O=C(O)c1ccc2c(c1Cl)C(=O)c1ccccc1C2=O | 88.9%
14 | C/C(=N\NC(=O)CSc1nc2ccccc2c(=O)n1CCc1ccc(S(N)(=O)=O)cc1)c1ccc(Br)cc1 | 84.1%
15 | CCCNC(=O)Oc1ccc(/C(=C(/C)Cc2ccc(OC)cc2)c2ccc(OCCN3CCCC3)cc2)cc1 | 69%
16 | COc1ccc(Nc2ncnc3c2sc2nc(C)cc(C)c23)cc1 | 95.1%
17 | N#CSc1c[nH]c2cccc(/C=C/C(=O)/C=C(O)/C=C/c3cccc4[nH]cc(SC#N)c34)c12 | -55.8% (active)
18 | COC(=O)CCC(=O)c1ccccc1 | 115%
19 | CCN(CC)c1ccc(/C=N/NC(=O)c2ccc(S(N)(=O)=O)cc2)c(O)c1 | -0.911% (active)
20 | COc1cc2oc(-c3ccc(NC(=O)c4ccccc4)cc3)cc(=O)c2c(OC)c1OC | 96.5%

Row | Compound | growth
21 | CC(C)(C)OC(=O)NCCc1ccc(N=C=S)cc1 | 60.6%
22 | NCCCN1CCCC1=O | 116%
23 | O=Cc1ccc([N+](=O)[O-])s1 | 103%
24 | COc1cc2c3c(n(C4CCNCC4)c(=O)c2cc1OC)-c1cc2c(cc1C3=O)OCO2 | -81% (active)
25 | Cc1nnc(NS(=O)(=O)c2ccc(N=Nc3ccc(N)nc3N)cc2)s1 | 120% and 132%
26 | COC(=O)C(C)[C@H]1CC[C@@H]2[C@]1(C)CC=C1[C@]23C=C[C@]2(C[C@@H](OC(C)=O)CC[C@]12C)C(C(=O)OC)C3C(=O)OC (some centres undefined) | 94.1%
27 | CCOC(=O)c1cn2ncnc(Oc3ccc(NC(=O)NC4CC4)c(Cl)c3)c2c1C | 90.1%
28 | c1ccc(Nc2cc(-c3cccnc3)[nH]n2)cc1 | 106%
29 | COc1ccc2nc3cc(Cl)ccc3c(Nc3cc(CN4CCCC4)c(O)c(CN4CCCC4)c3)c2n1 | -53.3% (active)
30 | COC(CC(F)F)c1cn(S(=O)(=O)c2ccc(C)cc2)c2ccccc12 (centres undefined) | 8.95% (active)
31 | Cc1ccc(/C=C2\COc3ccc(O)c(O)c3C2=O)cc1 | -18.5% (active)
32 | c1ccc2cc3nc4cc5ccccc5cc4nc3cc2c1 | 117%
33 | Cc1[nH]c(=O)[nH]c(=O)c1CCSSCCc1c(C)[nH]c(=O)[nH]c1=O | 105%
34 | NS(=O)(=O)Oc1ccc(NC(=O)C23CC4CC(CC(C4)C2)C3)cc1Cl | 103%
35 | COc1ccc(/C(=C(\c2ccccc2)[N+](=O)[O-])c2ccc(OCCN3CCCC3)cc2)cc1 | 68.1%
36 | O=[N+]([O-])c1c(F)cccc1Nc1cccc(F)c1 | 127%
37 | COc1nc2c(c(=O)n1C)CN(Cc1ccccc1)C=N2 | 97.6%
38 | COc1cc2c(cc1OCCCN1Cc3ccc(OCCCCC(=O)N4CCC(CCN5CCCC5)CC4)cc3C1)N=C(N)C21CCCC1 | 17.4%
39 | O=S(=O)(NCCNc1nccc(-c2c(-c3cccc(O)c3)nc3occn23)n1)c1cccc(F)c1 | 97%
